Records with an inconclusive call do not appear. Calls of active or inactive are those of the source. The calls were made as follows: active = hit-call score of the fitted dose curve at least 0.9, where 1 is the maximum; inconclusive = response in the unintended direction; inactive = score below 0.9.

Chain of human Neurokinin, NK2 Receptor, TACR2 (gene 6865) (P21452 whole entry, looked up): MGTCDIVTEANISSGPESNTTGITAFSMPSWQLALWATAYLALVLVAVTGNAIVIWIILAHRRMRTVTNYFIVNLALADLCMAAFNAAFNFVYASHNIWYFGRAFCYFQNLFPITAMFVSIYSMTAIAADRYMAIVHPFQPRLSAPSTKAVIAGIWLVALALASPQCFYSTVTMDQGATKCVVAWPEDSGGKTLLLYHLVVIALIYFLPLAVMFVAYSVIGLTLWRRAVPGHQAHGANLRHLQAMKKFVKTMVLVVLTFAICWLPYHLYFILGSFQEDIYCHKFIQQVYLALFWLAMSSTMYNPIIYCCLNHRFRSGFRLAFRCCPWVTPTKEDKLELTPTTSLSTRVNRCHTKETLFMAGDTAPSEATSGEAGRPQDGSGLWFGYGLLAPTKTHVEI

The test has as its target human Neurokinin, NK2 Receptor, TACR2 (gene 6865) (UniProt P21452). The test can be described thus: NVS_GPCR_hNK2: NovaScreen (NVS) G Protein-Coupled Receptor Assay for human Neurokinin, NK2 Receptor (AID 2283278).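 Also: actives reduce bound radioligand signal relative to DMSO baseline.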 As to the method:
NVS_GPCR_hNK2 is a biochemical, single-readout assay that uses extracted gene-proteins from CHO in a cell-free assay. Measurements were taken 4 hours after chemical dosing in a 96-well plate.NVS_GPCR_hNK2 is one of one assay component(s) measured or calculated from the NVS_GPCR_hNK2 assay. It is designed to make measurements of radioligand binding, a form of binding reporter, as detected with scintillation counting signals by Filter-based radiodetection technology.Data from the assay component NVS_GPCR_hNK2 was analyzed into 1 assay endpoint. This assay endpoint, NVS_GPCR_hNK2, was analyzed in the positive analysis fitting direction relative to DMSO as the negative control and baseline of activity. Using a type of binding reporter, loss-of-signal activity can be used to understand changes in the binding as they relate to the gene TACR2. Furthermore, this assay endpoint can be referred to as a primary readout, because the performed assay has only produced 1 assay endpoint. To generalize the intended target to other relatable targets, this assay endpoint is annotated to the gpcr intended target family, where the subfamily is rhodopsin-like receptor.
Binding assays used specific radioligands (tritiated, iodinated) with non-radioactive competitive displacement ligands in agonist or antagonist protocols (as indicated) and various reference compounds and inhibitors to titrate specific binding to receptors and transporters. Most enzyme assays (CYPs, kinases, phosphatases, proteases, HDACs) used recombinant protein and specific substrates (fluorescence mostly, some colorimetric and radioactive) and inhibitors, followed by a biochemical separation of substrate and product. All assays for the biochemical HTS were initially run in duplicate at a single concentration (10 uM for CYP450 assays and 25 uM for all others). […] Each assay was run with positive and negative controls, and concurrent controls on every plate. The follow-up (secondary) screen tested active chemical-pairs in concentration series, as well as a few additional assays not tested in the primary screen, some selected negative inactives, and several cases re-run in the concentration series for confirmatory purposes.
Consider `CN1CCN(c2ccccc2/C=C2\SCCN(c3ccc(Cl)c(Cl)c3)C2=O)CC1`, for which the concentration at half-maximal activity (AC50) – broadly, the concentration at which the activity in the assay is half-maximal – is 6.97 µM (active). With `NC(=O)N(O)[C@@H]1C=C[C@H](Oc2cccc(Oc3ccc(F)cc3)c2)C1`, the compound was classed as inactive. `CCCCCCCCCCCCCC[N+](C)(C)C`: the AC50 is 4.81 µM (active). In the case of `O=C(OCCOCCOC(=O)c1ccccc1)c1ccccc1`, the call was inactive. Consider `CCCCCCCCCCCCc1ccccc1S(=O)(=O)O`, for which the AC50 is 38 µM (active). In the case of `CC(=O)NC1(c2cccc(F)c2)CCN(CC[C@@]2(c3ccc(Cl)c(Cl)c3)CN(c3ccccc3)C(=O)CO2)CC1`, the AC50 was 0.00268 µM (active). In the case of `Cc1oc(-c2ccccc2)nc1CCOc1ccc(C[C@H](Nc2ccccc2C(=O)c2ccccc2)C(=O)O)cc1`, the compound was called inactive. For `CCCOc1sc(C(=O)N2CCC(c3cc(CN)ccc3F)CC2)c(C)c1Br`, the concentration at half-maximal activity (AC50) is 7.85 µM (active). Consider `C#C[C@]1(O)CC[C@H]2[C@@H]3CCC4=CC(=O)CC[C@@H]4[C@H]3CC[C@@]21C`, for which the result was inactive. On the same count and under the same terms, the entry for `Oc1cc2ccccc2c2ccccc12` is “inactive”. `Cc1cc(CCN2CCN(c3nsc4ccccc34)CC2)cc2c1NC(=O)CC2(C)C`: the AC50 is 5.07 µM (active). Take `Nc1cccc2c(N)cccc12`: the outcome was inactive.

The values above are taken from PubChem BioAssay (EPA / NIEHS).
